Assay results as given in PubChem BioAssay (EPA / NIEHS).
Records with an inconclusive call do not appear. The source holds several records for some structures; these can differ, active in one and inactive in another. The source made the active and inactive calls. How the source made its calls, unless noted: active means hit-call score of the fitted dose curve at least 0.9, where 1 is the maximum; inconclusive means response in the unintended direction; inactive means score below 0.9.

Legend:
[1] = ATG_TCF_b_cat_CIS: Attagene CIS-FACTORIAL HepG2 Assay for human T-Cell-Factor with beta-catenin (TCF/b-cat) (AID 2282965; active means hit-call score of the fitted dose curve at least 0.9, where 1 is the maximum; inactive means score below 0.9); details: HepG2 TCF/beta-catenin cis-reporter transcription, actives raise or lower the signal
Outline: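 Measured: reporter mRNA in HepG2 transiently transfected with cis-promoter reporter units, 24 h after chemical addition. Fitting was bidirectional, DMSO as negative control.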

[2] = ATG_TAL_CIS: Attagene CIS-FACTORIAL HepG2 Assay for human TAL Basal Promoter (AID 2282966; active means hit-call score of the fitted dose curve at least 0.9, where 1 is the maximum; inactive means score below 0.9;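 further: background control endpoint measuring basal TAL promoter reporter mRNA not a specific factor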); details: HepG2 Attagene cis-factorial TAL promoter reporter; actives raise or lower the signal
Outline: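 In this cell-based multiplex, HepG2 liver cells bearing cis-promoter reporter constructs are dosed for 24 hours. Total RNA is reverse-transcribed and amplified, labelled fragments are sized by capillary electrophoresis, and signal changes are fitted bidirectionally versus DMSO.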

[3] = ATG_TGFb_CIS: Attagene CIS-FACTORIAL HepG2 Assay for human Transforming Growth Factor (TGF) (AID 2282967; active means hit-call score of the fitted dose curve at least 0.9, where 1 is the maximum; inactive means score below 0.9); details: HepG2 Attagene CIS TGFb reporter, mRNA transcription; actives raise or lower the signal
Outline: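 HepG2 cells transiently transfected with cis-promoter-driven multiple reporter units measure endogenous TF activity; reporter mRNA quantified at 24 h by RT-PCR, FAM labeling, HpaI digestion and capillary electrophoresis. Bidirectional fit vs DMSO.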

[4] = ATG_VDRE_CIS: Attagene CIS-FACTORIAL HepG2 Assay for human Vitamin D Receptor Element (VDRE) (AID 2282968; active means hit-call score of the fitted dose curve at least 0.9, where 1 is the maximum; inactive means score below 0.9); details: HepG2 VDRE cis-reporter transcription, actives raise or lower the signal
Outline: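 In transiently transfected HepG2 liver cells, gain or loss of reporter mRNA after 24 h exposure is scored relative to DMSO, using fluorescence detection by capillary electrophoresis of RT-PCR products.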

[5] = molecular target: Nuclear receptor subfamily 1 group I member 3 (Homo sapiens) (UniProt Q14994); test: ATG_CAR_TRANS: Attagene TRANS-FACTORIAL HepG2 Assay for human Constitutive Androstane Receptor (CAR) (AID 2282969); details: HepG2 Attagene TRANS-FACTORIAL CAR reporter;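 further: activators raise reporter mRNA above DMSO so AC50 marks induction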
Sequence of Nuclear receptor subfamily 1 group I member 3 (Homo sapiens) (Q14994 whole entry, looked up, the tested form may be a part): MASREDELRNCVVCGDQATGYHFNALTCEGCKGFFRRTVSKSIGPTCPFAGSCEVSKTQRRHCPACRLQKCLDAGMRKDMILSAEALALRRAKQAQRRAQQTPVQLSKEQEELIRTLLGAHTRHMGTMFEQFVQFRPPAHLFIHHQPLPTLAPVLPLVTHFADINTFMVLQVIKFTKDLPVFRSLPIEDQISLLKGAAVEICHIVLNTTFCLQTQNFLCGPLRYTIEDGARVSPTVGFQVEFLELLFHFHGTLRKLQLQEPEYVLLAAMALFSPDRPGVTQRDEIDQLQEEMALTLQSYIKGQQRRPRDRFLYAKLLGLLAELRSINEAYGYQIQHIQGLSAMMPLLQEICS
Outline: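 Readout is reporter mRNA induction, quantified by fluorescent primer extension and capillary electrophoresis after RT-PCR. Cells were HepG2 transiently carrying chimeric NR-Gal4 constructs with GAL4-UAS reporters, treated for 24 h; activity scored upward from DMSO.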

[6] = molecular target: Estrogen receptor (Homo sapiens) (UniProt P03372); test: ATG_ERa_TRANS: Attagene TRANS-FACTORIAL HepG2 Assay for human Estrogen Receptor alpha (ERa) (AID 2282970); details: HepG2 Attagene TRANS ERa GAL4 reporter, mRNA
Sequence of Estrogen receptor (Homo sapiens) (P03372 whole entry, looked up, the tested form may be a part): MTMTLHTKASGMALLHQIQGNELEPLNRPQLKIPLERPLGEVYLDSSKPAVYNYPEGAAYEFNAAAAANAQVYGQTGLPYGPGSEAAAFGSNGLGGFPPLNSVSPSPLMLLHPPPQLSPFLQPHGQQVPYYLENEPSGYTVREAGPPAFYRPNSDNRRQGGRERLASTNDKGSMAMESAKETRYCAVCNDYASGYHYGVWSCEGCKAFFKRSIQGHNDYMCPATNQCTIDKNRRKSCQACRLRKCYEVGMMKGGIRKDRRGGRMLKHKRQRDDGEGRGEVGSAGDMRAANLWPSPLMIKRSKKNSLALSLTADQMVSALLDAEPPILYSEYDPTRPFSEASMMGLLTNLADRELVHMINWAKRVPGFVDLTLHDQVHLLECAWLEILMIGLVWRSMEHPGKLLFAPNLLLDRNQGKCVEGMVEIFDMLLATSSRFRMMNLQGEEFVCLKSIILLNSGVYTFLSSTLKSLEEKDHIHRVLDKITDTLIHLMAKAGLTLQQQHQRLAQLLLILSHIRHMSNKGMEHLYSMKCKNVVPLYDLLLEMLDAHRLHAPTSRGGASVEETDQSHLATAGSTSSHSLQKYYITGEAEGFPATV
Outline: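 After 24 h of compound treatment, RNA from HepG2 cells bearing transfected GAL4-UAS reporter constructs is converted to cDNA, amplified and fluorescently labelled. Capillary electrophoresis resolves the ERa-linked reporter; DMSO serves as negative control.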

[7] = molecular target: Steroid hormone receptor ERR1 (Homo sapiens) (UniProt P11474); test: ATG_ERRa_TRANS: Attagene TRANS-FACTORIAL HepG2 Assay for human Estrogen-Related Receptor alpha (ERRa) (AID 2282971); details: HepG2 Attagene TRANS reporter, ERRa transactivation
Sequence of Steroid hormone receptor ERR1 (Homo sapiens) (P11474 whole entry, looked up, the tested form may be a part): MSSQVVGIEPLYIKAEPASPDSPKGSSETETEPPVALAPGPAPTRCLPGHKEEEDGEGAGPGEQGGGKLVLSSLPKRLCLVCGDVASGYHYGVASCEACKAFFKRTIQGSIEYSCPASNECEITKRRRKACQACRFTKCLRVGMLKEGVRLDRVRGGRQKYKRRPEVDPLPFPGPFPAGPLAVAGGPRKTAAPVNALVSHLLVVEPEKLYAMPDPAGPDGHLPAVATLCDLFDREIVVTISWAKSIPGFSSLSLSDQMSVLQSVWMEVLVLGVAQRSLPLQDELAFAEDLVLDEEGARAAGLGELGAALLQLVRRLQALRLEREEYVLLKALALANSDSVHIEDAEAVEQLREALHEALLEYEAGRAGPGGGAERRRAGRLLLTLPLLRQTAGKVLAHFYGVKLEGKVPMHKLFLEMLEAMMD
Outline: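 Transfected HepG2, 24 h dosing, ERRa-Gal4 chimera driving GAL4-UAS reporter. Readout: reporter mRNA via RT-PCR plus capillary electrophoresis (fluorescence). Positive direction vs DMSO control.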

[8] = molecular target: X-box-binding protein 1 (Homo sapiens) (UniProt P17861); test: ATG_Xbp1_CIS: Attagene CIS-FACTORIAL HepG2 Assay for human X-box Binding Protein 1 (XBP1) (AID 2282972; active means hit-call score of the fitted dose curve at least 0.9, where 1 is the maximum; inactive means score below 0.9); details: HepG2 XBP1 cis-element reporter, Attagene multiplex; actives raise or lower the signal
Sequence of X-box-binding protein 1 (Homo sapiens) (P17861 whole entry, looked up): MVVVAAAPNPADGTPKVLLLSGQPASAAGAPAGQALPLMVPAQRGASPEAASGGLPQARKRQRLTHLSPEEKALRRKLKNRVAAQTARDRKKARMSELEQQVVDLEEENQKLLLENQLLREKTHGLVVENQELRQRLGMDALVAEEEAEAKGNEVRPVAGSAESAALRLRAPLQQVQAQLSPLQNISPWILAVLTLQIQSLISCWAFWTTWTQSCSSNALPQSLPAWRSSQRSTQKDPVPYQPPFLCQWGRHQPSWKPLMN
Outline: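 HepG2 cells transiently transfected with cis-regulated multiple reporter transcription units; endogenous transcription factor activity measured 24 hours after chemical dosing. Reporter mRNA quantified by RT-PCR, 6-FAM primer extension, HpaI digestion and capillary electrophoresis; bidirectional fitting versus DMSO.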

[9] = ATG_M_19_TRANS: Attagene TRANS-FACTORIAL HepG2 Assay for M19 Transcription Factor (Internal Marker) (AID 2282974); details: HepG2 Attagene TRANS-FACTORIAL M19 internal marker reporter
Outline: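 Transfected HepG2 (GAL4-UAS MRTUs), 24 h compound, TriZol RNA, DNase-treated RT, reporter PCR, FAM label, HpaI digest, CE fluorescence; gain vs DMSO.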

[10] = molecular target: Estrogen-related receptor gamma (Homo sapiens) (UniProt P62508); test: ATG_ERRg_TRANS: Attagene TRANS-FACTORIAL HepG2 Assay for human Estrogen-Related Receptor gamma (ERRg) (AID 2282977); details: HepG2 Attagene TRANS reporter, ERRg transactivation;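 further: hits increase reporter signal over DMSO so potencies reflect activators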
Sequence of Estrogen-related receptor gamma (Homo sapiens) (P62508 whole entry, looked up, the tested form may be a part): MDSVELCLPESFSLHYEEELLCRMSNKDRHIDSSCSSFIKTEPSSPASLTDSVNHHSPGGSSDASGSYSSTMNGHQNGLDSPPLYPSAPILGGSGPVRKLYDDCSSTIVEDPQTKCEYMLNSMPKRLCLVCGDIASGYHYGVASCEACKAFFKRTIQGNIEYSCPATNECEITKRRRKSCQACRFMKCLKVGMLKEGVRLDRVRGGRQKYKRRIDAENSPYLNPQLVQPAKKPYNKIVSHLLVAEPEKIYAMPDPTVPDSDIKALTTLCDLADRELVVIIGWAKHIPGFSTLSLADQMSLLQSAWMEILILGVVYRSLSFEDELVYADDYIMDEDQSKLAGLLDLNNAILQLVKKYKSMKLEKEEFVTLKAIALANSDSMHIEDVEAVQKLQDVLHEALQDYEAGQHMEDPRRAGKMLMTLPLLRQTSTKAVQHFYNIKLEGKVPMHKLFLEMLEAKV
Outline: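 Transient HepG2 transfectants, 24 h compound exposure, GAL4-UAS reporter mRNA by RT-PCR/6-FAM labelling/capillary electrophoresis; positive direction vs DMSO.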

[11] = molecular target: Oxysterols receptor LXR-beta (Homo sapiens) (UniProt P55055); test: ATG_LXRb_TRANS: Attagene TRANS-FACTORIAL HepG2 Assay for human Liver X Receptor beta (LXRb) (AID 2282981); details: HepG2 Attagene TRANS GAL4-LXRb reporter, mRNA
Sequence of Oxysterols receptor LXR-beta (Homo sapiens) (P55055 whole entry, looked up, the tested form may be a part): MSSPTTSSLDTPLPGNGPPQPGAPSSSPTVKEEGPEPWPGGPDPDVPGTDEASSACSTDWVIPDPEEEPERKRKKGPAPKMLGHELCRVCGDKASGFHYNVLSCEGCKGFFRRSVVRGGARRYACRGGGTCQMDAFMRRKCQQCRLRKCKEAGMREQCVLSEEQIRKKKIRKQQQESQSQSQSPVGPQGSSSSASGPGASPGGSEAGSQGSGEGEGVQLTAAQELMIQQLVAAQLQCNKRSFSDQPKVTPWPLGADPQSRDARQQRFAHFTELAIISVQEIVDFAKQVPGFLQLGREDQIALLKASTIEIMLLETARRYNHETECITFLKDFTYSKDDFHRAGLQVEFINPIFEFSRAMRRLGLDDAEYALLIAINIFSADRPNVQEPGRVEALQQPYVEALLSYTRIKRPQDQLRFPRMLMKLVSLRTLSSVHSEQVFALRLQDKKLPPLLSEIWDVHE
Outline: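 Cells: HepG2, transiently transfected with GAL4-UAS reporter units plus LXRb-Gal4 fusion. Treatment: 24 h. Detection: reporter mRNA by RT-PCR, 6-FAM labelling, HpaI digestion, capillary electrophoresis.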

[12] = ATG_M_06_TRANS: Attagene TRANS-FACTORIAL HepG2 Assay for M06 Transcription Factor (Internal Marker) (AID 2282983); details: HepG2 Attagene TRANS M06 internal marker reporter
Outline: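 After a 24 h chemical treatment of transfected HepG2, RNA underwent DNase I treatment, reverse transcription and reporter-specific PCR; labelled, HpaI-digested products were sized by capillary electrophoresis. Signal increase relative to DMSO defined activity.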

[13] = molecular target: Nuclear receptor subfamily 4 group A member 2 (Homo sapiens) (UniProt P43354); test: ATG_NURR1_TRANS: Attagene TRANS-FACTORIAL HepG2 Assay for human Nuclear Receptor Related Protein 1 (NURR1) (AID 2282985); details: HepG2 Attagene TRANS reporter, mRNA readout
Outline: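 Cells: HepG2, transiently transfected. Exposure: 24 h. Detection: fluorescence of labelled RT-PCR products separated by capillary electrophoresis; upward fit versus DMSO.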

[14] = molecular target: Glucocorticoid receptor (Homo sapiens) (UniProt P04150); test: ATG_GR_TRANS: Attagene TRANS-FACTORIAL HepG2 Assay for human Glucocorticoid Receptor (GR) (AID 2282978); details: HepG2 Attagene TRANS GR reporter, mRNA transcription;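 further: activators score as hits since higher reporter transcript over DMSO is fitted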
Sequence of Glucocorticoid receptor (Homo sapiens) (P04150 whole entry, looked up): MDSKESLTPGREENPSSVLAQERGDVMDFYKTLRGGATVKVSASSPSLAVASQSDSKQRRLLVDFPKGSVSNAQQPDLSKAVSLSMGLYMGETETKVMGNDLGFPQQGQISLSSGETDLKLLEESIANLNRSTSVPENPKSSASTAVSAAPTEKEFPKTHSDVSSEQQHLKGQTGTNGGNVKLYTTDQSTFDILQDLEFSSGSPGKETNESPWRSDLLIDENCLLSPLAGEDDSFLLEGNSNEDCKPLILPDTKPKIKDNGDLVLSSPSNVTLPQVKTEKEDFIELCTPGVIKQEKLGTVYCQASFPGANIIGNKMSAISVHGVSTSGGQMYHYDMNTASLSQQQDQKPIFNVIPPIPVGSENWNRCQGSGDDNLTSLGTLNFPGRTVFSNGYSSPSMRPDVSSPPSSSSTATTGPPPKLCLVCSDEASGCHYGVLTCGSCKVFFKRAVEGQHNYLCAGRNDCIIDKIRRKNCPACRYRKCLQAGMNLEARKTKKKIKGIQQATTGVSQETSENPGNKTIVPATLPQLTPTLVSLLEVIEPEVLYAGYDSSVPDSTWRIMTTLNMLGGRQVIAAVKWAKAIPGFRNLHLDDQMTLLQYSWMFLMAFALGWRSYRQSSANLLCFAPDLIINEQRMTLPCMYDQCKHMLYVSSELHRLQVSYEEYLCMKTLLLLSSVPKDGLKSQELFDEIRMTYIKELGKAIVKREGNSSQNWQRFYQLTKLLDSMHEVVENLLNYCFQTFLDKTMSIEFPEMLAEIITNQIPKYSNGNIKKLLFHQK
Outline: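 After 24 h incubation with test chemical, transfected HepG2 cells were lysed for RNA; reporter cDNA was amplified, FAM-labelled, HpaI-digested and sized on a capillary analyser. Signal gain relative to DMSO was scored.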

[15] = molecular target: Oxysterols receptor LXR-alpha (Homo sapiens) (UniProt Q13133); test: ATG_LXRa_TRANS: Attagene TRANS-FACTORIAL HepG2 Assay for human Liver X Receptor alpha (LXRa) (AID 2282980); details: HepG2 Attagene TRANS reporter, LXRa transactivation
Sequence of Oxysterols receptor LXR-alpha (Homo sapiens) (Q13133 whole entry, looked up, the tested form may be a part): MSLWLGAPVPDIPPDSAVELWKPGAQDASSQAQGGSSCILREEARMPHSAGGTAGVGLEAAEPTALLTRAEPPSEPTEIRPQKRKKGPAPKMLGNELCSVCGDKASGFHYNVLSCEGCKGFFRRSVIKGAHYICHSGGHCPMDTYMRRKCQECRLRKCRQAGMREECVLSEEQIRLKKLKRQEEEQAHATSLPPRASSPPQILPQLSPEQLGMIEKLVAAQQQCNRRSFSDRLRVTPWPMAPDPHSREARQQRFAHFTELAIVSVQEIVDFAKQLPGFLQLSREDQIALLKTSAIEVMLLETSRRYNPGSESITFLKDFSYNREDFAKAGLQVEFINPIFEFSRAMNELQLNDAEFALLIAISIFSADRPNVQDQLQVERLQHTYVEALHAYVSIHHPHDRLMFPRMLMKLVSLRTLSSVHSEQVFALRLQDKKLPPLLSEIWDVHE
Outline: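 Read-out: reporter transcript levels by RT-PCR plus capillary electrophoresis, fluorescence intensity. Transiently transfected HepG2, exogenous NR-GAL4 chimera, GAL4-UAS reporters; 24 h compound exposure. Activity = increase over DMSO negative control.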

[16] = molecular target: Hepatocyte nuclear factor 4-alpha (Homo sapiens) (UniProt P41235); test: ATG_HNF4a_TRANS: Attagene TRANS-FACTORIAL HepG2 Assay for human Hepatocyte Nuclear Factor 4 alpha (HNF4a) (AID 2282982); details: HepG2 HNF4a transactivation reporter, mRNA readout
Sequence of Hepatocyte nuclear factor 4-alpha (Homo sapiens) (P41235 whole entry, looked up): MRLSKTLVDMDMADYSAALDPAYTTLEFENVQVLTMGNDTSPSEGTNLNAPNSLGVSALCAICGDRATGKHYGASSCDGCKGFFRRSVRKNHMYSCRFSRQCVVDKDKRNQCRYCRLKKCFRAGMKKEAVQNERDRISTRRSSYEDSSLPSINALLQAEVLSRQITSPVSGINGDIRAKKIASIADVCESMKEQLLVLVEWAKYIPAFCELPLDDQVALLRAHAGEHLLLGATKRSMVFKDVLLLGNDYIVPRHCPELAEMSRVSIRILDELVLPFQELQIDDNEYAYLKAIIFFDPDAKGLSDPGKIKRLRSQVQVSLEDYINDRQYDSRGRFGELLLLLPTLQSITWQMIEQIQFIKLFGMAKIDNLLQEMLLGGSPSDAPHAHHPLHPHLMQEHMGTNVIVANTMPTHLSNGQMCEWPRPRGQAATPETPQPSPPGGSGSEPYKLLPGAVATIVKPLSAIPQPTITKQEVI
Outline: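 Transfected HepG2 reporter cells are dosed for 24 h; reporter RNA is reverse-transcribed, amplified, fluorescently labelled and HpaI-digested before CE sizing. Positive-direction fit against DMSO.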

[17] = ATG_M_32_TRANS: Attagene TRANS-FACTORIAL HepG2 Assay for M32 Transcription Factor (Internal Marker) (AID 2282984); details: HepG2 Attagene TRANS M32 internal marker reporter;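 further: transcript level of a background control reporter unit measured by RT-PCR and capillary electrophoresis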
Outline: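 Using transiently transfected HepG2 cells exposed to test chemicals for 24 h, reporter transcripts are converted to labelled cDNA fragments and quantified by capillary electrophoresis. DMSO defines the activity baseline.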

[18] = ATG_GAL4_TRANS: Attagene TRANS-FACTORIAL HepG2 Assay for GAL4 (Internal Marker) (AID 2282976); details: HepG2 Attagene TRANS GAL4 internal marker reporter
Outline: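 RT-PCR/capillary electrophoresis readout of reporter mRNA. HepG2, transient MRTU transfection (GAL4-UAS reporters), 24 h compound exposure. Background-control endpoint, positive direction vs DMSO baseline.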

[19] = molecular target: Transcriptional activator Myb (Homo sapiens) (UniProt P10242); test: ATG_Myb_CIS: Attagene CIS-FACTORIAL HepG2 Assay for human Myeloblastosis (Myb) Proto-Oncogene Transcription Factor (AID 2282986; active means hit-call score of the fitted dose curve at least 0.9, where 1 is the maximum; inactive means score below 0.9); details: HepG2 Attagene CIS-FACTORIAL Myb reporter transcription; actives raise or lower the signal
Sequence of Transcriptional activator Myb (Homo sapiens) (P10242 whole entry, looked up): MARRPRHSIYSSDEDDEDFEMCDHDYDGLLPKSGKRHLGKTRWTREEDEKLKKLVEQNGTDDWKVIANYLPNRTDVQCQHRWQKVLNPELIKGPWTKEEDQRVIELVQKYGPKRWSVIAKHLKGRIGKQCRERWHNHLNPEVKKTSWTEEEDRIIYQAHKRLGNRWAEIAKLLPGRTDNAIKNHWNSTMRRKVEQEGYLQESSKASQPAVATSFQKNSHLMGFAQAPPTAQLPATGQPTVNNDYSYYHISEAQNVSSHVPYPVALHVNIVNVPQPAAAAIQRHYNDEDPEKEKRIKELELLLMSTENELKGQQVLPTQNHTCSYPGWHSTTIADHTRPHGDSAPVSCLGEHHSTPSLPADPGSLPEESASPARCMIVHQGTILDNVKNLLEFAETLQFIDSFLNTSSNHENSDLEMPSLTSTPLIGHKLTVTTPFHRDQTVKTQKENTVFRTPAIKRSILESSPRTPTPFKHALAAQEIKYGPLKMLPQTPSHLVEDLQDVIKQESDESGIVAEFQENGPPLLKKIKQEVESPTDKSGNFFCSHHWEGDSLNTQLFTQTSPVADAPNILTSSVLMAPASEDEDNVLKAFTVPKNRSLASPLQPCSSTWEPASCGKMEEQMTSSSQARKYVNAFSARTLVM
Outline: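 After 24 h of compound dosing, total RNA from transfected HepG2 cells is reverse-transcribed and the reporter sequences amplified, labeled and separated by capillary electrophoresis. Values come from bidirectional fitting against DMSO.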

[20] = molecular target: Bile acid receptor (Homo sapiens) (UniProt Q96RI1); test: ATG_FXR_TRANS: Attagene TRANS-FACTORIAL HepG2 Assay for Farnesoid X Receptor (FXR) (AID 2282979); details: HepG2 Attagene TRANS FXR-GAL4 reporter transcription;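 further: hits raise reporter mRNA above DMSO so AC50 marks FXR activation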
Outline: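 Read-out: fluorescent reporter transcripts quantified by capillary electrophoresis after RT-PCR of total RNA. Source cells were HepG2 transiently carrying chimeric NR-GAL4 plus GAL4-UAS reporter units, dosed 24 h. Activity fitted upward relative to DMSO baseline.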

Measured: AC50

COP(=S)(OC)Oc1nc(Cl)c(Cl)cc1Cl
active: [4] 27.8 µM | [6] 33.1 µM
not listed: [14] | [15] | [16] | [17] | [18] | [19] | [20]
inactive: all other assays above

CNC(=S)S
inactive: [1] | [2] | [3] | [4] | [5] | [8] | [14] | [15] | [11] | [16] | [12] | [17] | [13]
active: [1] 168 µM

Cc1cc(Cl)ccc1OCC(=O)O
not listed: [7] | [10] | [20]
inactive: all other assays above

CC1COC(Cn2cncn2)(c2ccc(Oc3ccc(Cl)cc3)cc2Cl)O1 (stereo unspecified)
active: [3] 3.17 µM | [4] 3.17 µM
not listed: [5] | [9] | [13] | [16] | [18] | [19]
inactive: all other assays above

O=C(O)c1nc(Cl)ccc1Cl
not listed: [4] | [5] | [7] | [10] | [16] | [18] | [19] | [20]
inactive: all other assays above

N#CC(CCc1ccc(Cl)cc1)(Cn1cncn1)c1ccccc1 (stereo unspecified)
not listed: [5] | [12] | [13] | [15] | [18]
inactive: all other assays above

Fc1ccc(Oc2ccnc3cc(Cl)cc(Cl)c23)cc1
not listed: [7] | [10] | [12] | [18] | [19] | [20]
inactive: all other assays above

CN(C)C(=S)SSC(=S)N(C)C
inactive: [1] | [2] | [3] | [4] | [6] | [8] | [9] | [15] | [11] | [13]

N#Cc1cc(Br)c(O)c(Br)c1
inactive: [1] | [2] | [3] | [6] | [7] | [9] | [10] | [15] | [11] | [16]
active: [8] 31.6 µM

C#CCOS(=O)OC1CCCCC1Oc1ccc(C(C)(C)C)cc1 (stereo unspecified)
not listed: [4] | [7] | [9] | [13] | [14] | [17] | [18] | [19]
inactive: all other assays above

CCON=C(CC)C1=C(O)CC(c2c(C)cc(C)cc2C)CC1=O (stereo unspecified)
inactive: [1] | [2] | [3] | [4] | [6] | [8] | [15] | [11] | [12] | [17] | [19]

COP(N)(=O)SC (stereo unspecified)
not listed: [7] | [10] | [11] | [14] | [18] | [19] | [20]
inactive: all other assays above

O=C(Nc1ccccc1)Nc1ccnc(Cl)c1
active: [4] 50 µM | [13] 50 µM
not listed: [5] | [12] | [18] | [19] | [20]
inactive: all other assays above

CCCCNC(=O)n1c(NC(=O)OC)nc2ccccc21
not listed: [7] | [9] | [10] | [13] | [17] | [18] | [20]
inactive: all other assays above

CS/C(C)=N/OC(=O)N(C)SN(C)C(=O)O/N=C(\C)SC
not listed: [4] | [7] | [12] | [14] | [16] | [18] | [19] | [20]
inactive: all other assays above
